Data published in PubChem BioAssay AID1159580 (chemical genetic matrix, 2015).
Among all 5,500 compounds or so, about 2,000 (36%) were called active. Another 18% or so got no clear call; they are omitted. No stated cut-off is given here; in the data, active means normalized growth mostly below about 0.91 (no sharp cut-off); inconclusive means no clear call, values can overlap the other calls; inactive means mostly above about 0.92. Some of the results follow.

Assay: chemical genetic growth profiling, strain panel (AID 1159580);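 further: tested at 20 µM; growth read once vehicle control cultures reached saturation at 30 °C; 1 = growth at the plate median or of vehicle wells; lower values mean less growth of the strain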
Conditions: S. cerevisiae deletion strains, growth OD

Measured: normalized growth

C=C(C)C1Cc2c(ccc(C(=O)O)c2O)O1 (stereo not given)
inactive: locus YBR021W, strain FUR4, active compounds read low 0.931 | locus YBR229C, strain ROT2, active compounds read low 0.984 | locus YCL029C, strain bik1, active compounds read low 0.979 | locus YDL035C, strain GPR1, active compounds read low 1.03 | locus YDL074C, strain BRE1, active compounds read low 1.02 | locus YDL101C, strain DUN1, active compounds read low 1.02 | locus YDL134C, strain PPH21, active compounds read low 1.03 | locus YDL192W, strain arf1, active compounds read low 0.965 | locus YDR101C, strain arx1, active compounds read low 0.954 | locus YDR162C, strain NBP2, active compounds read low 1.03 | locus YDR318W, strain mcm21, active compounds read low 0.963 | locus YDR388W, active compounds read low 0.953 | locus YDR502C, strain sam2, active compounds read low 0.979 | locus YEL061C, strain CIN8, active compounds read low 0.991 | locus YER110C, active compounds read low 0.944 | locus YER155C, strain BEM2, active compounds read low 0.946 | locus YER167W, strain BCK2, active compounds read low 1 | locus YGL078C, strain dbp3, active compounds read low 0.932 | locus YGL086W, strain mad1, active compounds read low 0.982 | locus YGL248W, strain PDE1, active compounds read low 1 | locus YGR135W, strain pre9, active compounds read low 0.969 | locus YGR252W, strain gcn5, active compounds read low 0.871 | locus YHR030C, strain SLT2, active compounds read low 0.982 | locus YHR079C, strain IRE1 (second series), active compounds read low 0.948 | locus YHR094C, strain hxt1, active compounds read low 0.944 | locus YHR129C, strain ARP1, active compounds read low 0.993 | locus YHR200W, strain rpn10, active compounds read low 0.958 | locus YIL066C, strain RNR3, active compounds read low 1.03 | locus YIL073C, strain SPO22, active compounds read low 1.05 | locus YIR030C, strain dcg1, active compounds read low 0.957 | locus YJL095W, strain BCK1, active compounds read low 1.04 | locus YJL134W, strain LCB3, active compounds read low 0.979 | locus YJL168C, strain set2, active compounds read low 0.946 | locus YJL187C, strain SWE1 (second series), active compounds read low 1.02 | locus YJR043C, strain POL32, active compounds read low 1.02 | locus YJR075W, strain HOC1, active compounds read low 1.01 | locus YKL085W, strain MDH1 (second series), active compounds read low 0.931 | locus YKL085W, strain MDH1, active compounds read low 0.931 | locus YKL190W, strain CNB1, active compounds read low 0.998 | locus YKR001C, strain vps1, active compounds read low 0.901 | locus YLR039C, strain RIC1, active compounds read low 1.07 | locus YLR058C, strain SHM2, active compounds read low 1 | locus YLR102C, strain apc9, active compounds read low 0.942 | locus YLR262C, strain YPT6, active compounds read low 1.08 | locus YLR268W, strain sec22, active compounds read low 0.99 | locus YLR330W, strain CHS5, active compounds read low 0.976 | locus YLR342W, strain FKS1 (second series), active compounds read low 0.998 | locus YLR371W, strain rom2, active compounds read low 0.957 | locus YLR418C, strain cdc73, active compounds read low 0.957 | locus YML016C, strain PPZ1, active compounds read low 0.987 | locus YML032C, strain rad52, active compounds read low 0.988 | locus YML124C, strain tub3, active compounds read low 0.957 | locus YMR078C, strain ctf18, active compounds read low 0.923 | locus YMR223W, strain ubp8, active compounds read low 0.98 | locus YMR307W, strain GAS1, active compounds read low 0.972 | locus YNL067W, strain RPL9B, active compounds read low 1.01 | locus YNL233W, strain BNI4, active compounds read low 1.01 | locus YNL250W, strain rad50, active compounds read low 0.911 | locus YNL307C, strain MCK1, active compounds read low 0.95 | locus YNL322C, strain KRE1, active compounds read low 0.993 | locus YNR052C, strain pop2, active compounds read low 0.971 | locus YOL012C, strain htz1 1.06 | locus YOL147C, strain pex11, active compounds read low 0.955 | locus YOR061W, strain CKA2, active compounds read low 0.995 | locus YOR069W, strain VPS5, active compounds read low 0.99 | locus YOR136W, strain idh2, active compounds read low 0.985 | locus YOR144C, strain elg1, active compounds read low 0.948 | locus YOR184W, strain ser1, active compounds read low 0.989 | locus YOR316C, strain cot1, active compounds read low 0.939 | locus YPR119W, strain clb2, active compounds read low 0.943 | locus YPR141C, strain kar3, active compounds read low 0.918 | locus YPR163C, strain tif3, active compounds read low 0.968 | locus YPR167C, strain met16, active compounds read low 0.963 | strain wtn01, active compounds read low 0.972
active: locus YDL185W, strain tfp1, active compounds read low 0.86 | locus YIL125W, strain kgd1, active compounds read low 0.91 | locus YKL009W, strain mrt4, active compounds read low 0.865 | locus YKL068W, active compounds read low 0.91 | locus YNL271C, strain bni1, active compounds read low 0.9 | locus YNL298W, strain CLA4, active compounds read low 0.795
